Measurements reported in paper PMC8338941.

Molecular target: Large ribosomal subunit protein eL13A (UniProt Q12690)
Experiment: cross-link between two proteins; cross-linking mass spectrometry

Sequence of Large ribosomal subunit protein eL13A (Q12690 whole entry): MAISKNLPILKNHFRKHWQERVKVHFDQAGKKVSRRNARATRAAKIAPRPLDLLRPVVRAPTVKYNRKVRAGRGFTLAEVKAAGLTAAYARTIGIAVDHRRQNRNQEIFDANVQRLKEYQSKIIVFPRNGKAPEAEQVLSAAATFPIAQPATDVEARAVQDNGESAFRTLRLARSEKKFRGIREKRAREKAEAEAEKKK

| Substance | listed as a hit |
| --- | --- |
| Large ribosomal subunit protein uL29A, P0CX84 | yes |
| Large ribosomal subunit protein eL36B, O14455 | yes |
